Screening data deposited in PubChem BioAssay by National Center for Advancing Translational Sciences (NCATS).
Hits are enriched below; roughly 2.7% of the tested compounds scored in any of these assays.
ERG Ets-DNA blk – inhibitors of human ERG Ets domain-DNA interaction; Potency, µM (series often up to 76.9 µM), usual class: inhibitors; hit rate 0.028% among 370,000; P11308; fluorescence polarization, His-ERG Ets domain / labelled DNA; AID 624246; active = well fitted inhibition curve with a large enough effect in the polarisation, with a control signal flat; inconclusive = small, poorly fitted or top-dose-only effect, or effect the other way, or a change in a side signal; inactive = no such curve, though single readings can be large or run the other way; the % refers to the polarisation;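 note: polarization taken with two DNA probes labelled with fluorescein and Texas red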
Target sequence (P11308 whole entry, looked up, the tested form may be a part): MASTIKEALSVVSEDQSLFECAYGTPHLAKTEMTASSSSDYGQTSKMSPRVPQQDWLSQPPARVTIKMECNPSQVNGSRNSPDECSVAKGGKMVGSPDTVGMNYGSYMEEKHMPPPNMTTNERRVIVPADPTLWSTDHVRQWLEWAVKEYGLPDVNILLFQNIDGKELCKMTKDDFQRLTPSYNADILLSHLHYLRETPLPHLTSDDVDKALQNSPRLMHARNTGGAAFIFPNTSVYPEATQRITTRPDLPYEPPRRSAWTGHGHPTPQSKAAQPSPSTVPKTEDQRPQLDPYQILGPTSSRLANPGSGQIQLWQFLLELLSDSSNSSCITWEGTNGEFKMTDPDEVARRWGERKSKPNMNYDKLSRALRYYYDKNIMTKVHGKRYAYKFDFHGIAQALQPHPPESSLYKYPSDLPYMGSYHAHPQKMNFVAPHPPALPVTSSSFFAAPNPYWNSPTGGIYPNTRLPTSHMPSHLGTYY
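His-tagged ERG Ets domain (1 uM in the protein solution; 300mM KCl, 50mM Tris-HCl, 1mM EDTA, 1mM DTT, pH 7.5) received compound, then a probe mix of 5 nM fluorescein-DNA and 100nM Texas-615-DNA. Fluorescence polarization was read for both dyes.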
12-LOX inh – blocks human arachidonate 12S-lipoxygenase. P18054. purified 12hLO, xylenol orange hydroperoxide absorbance. Potency, µM (highest dose often 108 µM), actives largely listed as inhibitors. hit rate 1.1% among 580,000
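Purified human 12hLO (150 nM final) in 25 mM Hepes, 0.01% Triton X-100, pH 7.0 was preincubated 15 min at room temperature with compound. Then 40 uM arachidonic acid was added, 30 min. Hydroperoxide was read by Fe-XO absorbance ratio 573/405 nm.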
A549 tox – kills or reduces viability of A549 cells in Nrf2 counter-screen; hit rate 0.16% among 390,000; AID 504648; A549 ARE-Fluc cells, CellTiter-Fluor viability, 18-24 h; Potency, µM (doses to about 46 µM), actives largely listed as inhibitors
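A549 ARE-Fluc cells in 5% FBS OPTI-MEM, 5000 cells/well, rested 2 h then exposed to compounds in concentration-response for 18-24 h at 37 °C. Viability by CellTiter-Fluor fluorescence (Ex 405/Em 525) after 30 min; luciferase luminescence (BugLite, 15 min, RT) read afterwards.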
LDHA inh – inhibitors of human lactate dehydrogenase A; P00338; purified LDHA, NADH/diaphorase-resazurin fluorescence; active compounds read low; activity change, % (values are at about 110 or 230 µM); hit rate 0.15% among 480,000; AID 1347041; in the data active = activity change below about -30%; inconclusive = mostly about -25% to -30%
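Human LDH5 (2 nM) was incubated with 0.06 mM NADH and 0.2 mM pyruvate for 5 min at room temperature in Tris pH 7.4. Remaining NADH was coupled through diaphorase/resazurin, and resorufin fluorescence was read at 0 and 20 min.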
Nrf2 ARE act – activators of Nrf2 (ARE) signaling | AREc32 ARE-luciferase reporter (MCF7-derived line), luminescence, 24 h | Potency, µM (titrated, usually from 46.1 µM), usual class: activators | hit rate 0.31% among 410,000 | AID 624171; note: nearly all actives have a fitted effect of over 65% in size
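Each well held 1000 AREc32 cells, which were incubated with compound for 24 hr at 37 deg C after overnight attachment, and ARE reporter activity was quantified by firefly luciferase luminescence.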
Nrf2 inh – inhibitors of Nrf2 signaling; A549 ARE-Fluc reporter, luciferase luminescence, 18-24 h; Potency, µM (highest dose often 46 µM), hits mostly inhibitors; hit rate 2.1% among 360,000; AID 504444; note: nearly all actives have a fitted effect of over 60% in size
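Nrf2 activity is the BugLite luminescence, read 15 min after reagent at room temperature, following CellTiter-Fluor cytotoxicity readout (30 min, 37C). Compound titrations were applied for 18-24 h to 5000 A549 ARE_Fluc cells/well in 5% FBS OPTI-MEM.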
Hits are given with their value; - = inactive; ? = inconclusive; . = not tested or not shown; ! = repeats disagree; [ ] = remark or other dose. Unless noted, calls come from the whole dose curve; as a rule, active = well fitted curve in the direction sought with a large enough effect; inconclusive = small, poorly fitted or top-dose-only effect, or another doubt; inactive = no such curve, though single readings can be large; an effect the other way counts as inactive or inconclusive.

SMILES	ERG Ets-DNA blk	12-LOX inh	A549 tox	LDHA inh	Nrf2 ARE act	Nrf2 inh
CCc1nc2c(OCc3ccc(Cl)cc3)cccn2c1N(C=O)Cc1ccccc1	.	?	.	-	-	.
Cc1ccc(-n2nnc(S(=O)(=O)c3ccc(Cl)cc3)c2C)cc1F	.	-	.	-	.	.
CCN1CCN(c2ccc(S(=O)(=O)N3CCCCC3)cc2NC(=O)Cc2ccccc2)CC1	-	16µM!	-	-	-	-
CC(C)C(=O)Nc1ccc(-c2csc(NCc3ccco3)n2)cc1	.	?	.	-	.	.
CCOc1ccc(N2CC(C(=O)N(C)CC(=O)NCc3ccco3)CC2=O)cc1 (stereo not given)	.	-	.	-	.	.
COc1ccc(Cn2c(=O)[nH]c3cc(C(=O)N4CCN(c5ccccc5OC)CC4)ccc3c2=O)cc1	-	.	-	-	-	21µM
O=C(C[C@@H]1O[C@H](CNS(=O)(=O)c2ccccc2)[C@@H](O)[C@H]1O)N1CCN(c2ccccc2)CC1	.	-	.	.	.	.
CCCCCc1ccc(C(=O)CC)cc1	.	-	.	-	.	.
COc1cc(OC)cc(C(=O)NC(=S)NNC(=O)c2cnccn2)c1	-	50µM	-	-	-	?
CCOCCCNc1ncnc2c1[nH]c1ccccc12	-	-	-	-	-	23µM
CN1c2cc(C(=O)N3CCN(c4cccc(Cl)c4)CC3)ccc2C(=O)N2CCCCC21 (stereo not given)	.	-	.	.	.	.
Cc1ccc(Cn2c(C3CCN(C(=O)c4ccc(C#N)cc4)CC3)n[nH]c2=O)cc1	.	6.31µM	.	.	.	.
CCOC(=O)CNC(=O)Nc1cc(C(=O)NCc2ccc(OC)cc2)ccc1N1CCCC1	.	-	.	-	.	.
CC(Sc1nnc(-c2cccs2)n1C1CC1)C(=O)NC(C)(C)C (stereo not given)	.	-	.	-	.	.
CCCc1cc(=O)[nH]c(=S)[nH]1	-	?	-	-	-	-
O=C(NCC1CCCO1)c1ccc(CSc2nc3cccnc3n2Cc2ccccc2)cc1 (stereo not given)	.	?	.	-	.	.
CC1=NN(c2cccc(C(=O)O)c2)C(=O)/C1=C\C=C\c1ccco1	-	-	-	-	?	-
Clc1ccc(CNCc2ccccc2Cn2cncn2)c(Cl)c1	.	44.7µM	.	-	.	.
CCN(CC)c1ccc(N=Cc2ccc(Br)s2)cc1	.	?	.	-	.	.
Cc1ccc(NC(=O)CCn2c(=O)c3cccn3c3ccccc32)c(C)c1	-	-	-	-	-	-
CC(C)(C)c1ccc(C(=O)CCCSC2=C(C#N)C(c3ccco3)C3=C(CCCC3=O)N2)cc1 (stereo not given)	-	-	20.6µM	-	-	20.6µM
CC(C)Oc1ccc(/C=C(/C#N)C(=O)c2ccccc2F)cc1	.	?	.	-	.	.
Clc1ccc(N2CCN(Cc3ccc(Br)o3)CC2)cc1	-	0.891µM	-	-	-	-
O=C(CC1=CCCCC1)N1CCC(C2CCNC2)CC1 (stereo not given)	.	40µM	.	.	.	.
Cc1cc(C(=O)CN2CCN(c3ccc(O)cc3)CC2)c(C)n1C1CCS(=O)(=O)C1 (stereo not given)	.	?	.	-	.	.
SMILES	ERG Ets-DNA blk	12-LOX inh	A549 tox	LDHA inh	Nrf2 ARE act	Nrf2 inh
Cc1cc(C)c(CN2CCC3(Cc4ccccc4CNC3=O)C2)c(C)c1 (stereo not given)	.	1µM	.	.	.	.
CCC(=O)OCC(=O)[C@@]1(OC(=O)CC)[C@@H](C)C[C@H]2[C@@H]3CCC4=CC(=O)C=C[C@]4(C)[C@@]3(Cl)[C@@H](O)C[C@@]21C	-	-	-	-	-	0.0058µM
CCOc1cccc(C(N)=S)c1	.	?	.	-	.	.
CC(=O)Oc1ccc(-c2ccc(C(=O)Nc3cccc(S(=O)(=O)N4CCOCC4)c3)cc2)cc1	-	-	?	-	-	13µM
Cc1ccsc1CN1CCC(Oc2ccccc2-c2nc(-c3ccncc3)no2)C1 (stereo not given)	.	-	.	.	.	.
CC12CNC3(C#N)CC1CCC32C (stereo not given)	.	-	.	-	.	.
Cc1ccc(C23CC4CC(CC(C(=O)Nc5ccc(F)cc5)(C4)C2)C3)cc1	.	-	.	-	.	.
CCCCn1c(=O)[nH]c(=O)c2c1nc(CCc1ccccc1)c(=O)n2CCCC	.	?	.	-	.	.
NS(=O)(=O)c1ccc(NC(=O)CSc2nc3ccccc3n2-c2ccccc2)cc1	-	?	?	-	-	?
O=C(OC/C=C/c1ccccc1)c1cc2ccccc2[nH]1	.	?	.	-	.	.
Cc1cccc(NC(=S)NN)c1	.	?	.	-	.	.
COC(=O)C1=C(C(=O)OC)C(c2ccccc2O)c2sc(=O)[nH]c2S1 (stereo not given)	-	45µM	-	-	?	-
Cc1nc(Nc2ccccc2F)c2oc3ccccc3c2n1	-	-	-	-	3.2µM	?
CCOc1cc(/C=C/C(=O)c2ccc(Cl)cc2)cc(Cl)c1O	.	7.94µM	.	-	.	.
COc1ccccc1N1CCN(C(=O)c2ccc3c(=O)n(Cc4ccc5c(c4)OCO5)c(=O)[nH]c3c2)CC1	-	.	-	-	-	15µM
O=S(=O)(NCCN1CCOCC1)c1ccc(F)c(Cl)c1	-	20µM	-	-	-	-
CCOC(=O)c1cnc(SCC(=O)Nc2sc(C)c(C)c2C#N)nc1N	-	?	?	-	-	9.2µM
CCOC(=O)c1ccc(NC(=S)NCCC2=CCCCC2)cc1	-	39.8µM	-	-	-	-
O=C(CCCN1C(=O)/C(=C/c2ccccc2Cl)SC1=S)NCCCN1CCOCC1	-	-	?	-	-	14.6µM
CCCC(c1nnnn1CS(=O)(=O)c1ccc(C)cc1)N1CCN(c2ccccc2)CC1 (stereo not given)	-	?	-	-	-	-
CC1=C(C(=O)OCc2ccc3c(c2)OCO3)C(c2ccccc2OCc2ccccc2)NC(=O)N1 (stereo not given)	.	-	-	-	-	13µM
C=CCNCCOCCOc1ccccc1-c1ccccc1	-	?	-	-30.2	-	-
CC(C)(C)CN1CCNc2cc(Nc3ccccc3)ncc2C1	.	-	.	.	.	.
